Measured values reported in PubChem BioAssay AID504332 (National Center for Advancing Translational Sciences (NCATS), 2011).
Screen size: about 350,000 compounds; about 31,000 (8.9%) were called active. Entries that show only a call come without a potency. Not shown: some 15% with an inconclusive outcome. The sample as a whole holds a higher share of actives than the screen did. Values without a mark were called inactive. Calls come from the whole dose curve; as a rule, active = well fitted inhibition curve with a large enough effect; inconclusive = small, poorly fitted or top-dose-only effect; inactive = no such curve, though single readings can be large or run the other way.

Target: Histone-lysine N-methyltransferase EHMT2 (Homo sapiens) (UniProt Q96KQ7)
Sequence (Q96KQ7 913-1193 limits assumed): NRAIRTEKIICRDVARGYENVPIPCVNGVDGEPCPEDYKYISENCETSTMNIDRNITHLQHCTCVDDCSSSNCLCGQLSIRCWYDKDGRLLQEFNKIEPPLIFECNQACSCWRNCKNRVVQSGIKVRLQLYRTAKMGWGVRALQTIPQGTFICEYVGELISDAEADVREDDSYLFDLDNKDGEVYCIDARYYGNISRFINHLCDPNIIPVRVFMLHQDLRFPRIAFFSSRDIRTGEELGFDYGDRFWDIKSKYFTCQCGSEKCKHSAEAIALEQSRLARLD
Experiment: qHTS Assay for Inhibitors of Histone Lysine Methyltransferase G9a; note: nearly all actives have a fitted effect of over 75% in size
Settings: G9a H3K9 monomethylation, AlphaScreen, 2 h; series mostly up to 59 µM
How it was run: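 Signal arises when biotinylated H3K9 peptide, once monomethylated, bridges streptavidin donor and antibody-captured acceptor beads. Enzyme at 20 nM was preincubated 15 min with test compounds; peptide 500 nM and SAM 20 uM then reacted for 2 h.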
Potency is the fitted concentration of half-maximal effect.

Structure (SMILES)	Potency	activity, negative = inhibition
O=C(Nc1ccc(N2CCCC2=O)cc1)c1cncc(Br)c1	inactive	–
O=C(Nc1nc2ccccc2s1)c1ccc2c(c1)OCO2	inactive	–
CC(Oc1ccc2ccccc2c1)C(=O)NNC(=S)NC(=O)c1ccco1 (stereo not drawn)	20 µM (active)	–
CCNC(=O)CC1C(=O)N(c2ccc(F)cc2)C(=O)N1Cc1ccc(C)cc1 (stereo not drawn)	inactive	–
CCOC(=O)c1scc(-c2ccc(C)cc2)c1S(=O)(=O)Nc1cc(C)ccc1C	inactive	–
O=C(Cc1ccccc1)N1CCN(S(=O)(=O)c2ccc([N+](=O)[O-])cc2)CC1	inactive	–
CC(=O)N1CCOc2ccc(S(=O)(=O)N3CCC(C(=O)Nc4ccccc4F)CC3)cc21	inactive	–
O=C(CCc1ccccc1)NNC(=O)c1ccc(Br)cc1	inactive	–
COCCCNC(=S)NC(=O)c1ccccc1	inactive	–
O=C1c2ccccc2-c2ncnc3c(N4CCOCC4)cc(N4CCOCC4)c1c23	50.1 µM (active)	–
CC(C)CC(=O)NCC(c1ccc2c(c1)OCO2)N1CCN(c2ccc(F)cc2)CC1 (stereo not drawn)	inactive	–
Cc1nc(SCC(=O)Nc2ccc(C(=O)O)cc2)n[nH]1	inactive	–
Cc1ccc2c(c1)N(CC(=O)NCC1CCCO1)C(=O)CO2 (stereo not drawn)	–	12.4% [at 102 µM]
Cc1ccc(NC(=O)Cn2nnc3sc4c(c3c2=O)CCC(C)C4)cc1 (stereo not drawn)	inactive	–
Oc1ccc(C2Nc3cccc4cccc(c34)N2)cc1	25.1 µM (active)	–
Cc1ccc(CN2CCC(CNC(=O)c3cnn(-c4ccc(C)cc4)c3C3CCN(C(=O)OC(C)(C)C)CC3)CC2)cc1	inactive	–
COc1ccc(NC(=O)C(C)N2c3cccc4cccc(c34)S2(=O)=O)c(OC)c1 (stereo not drawn)	inactive	–
CCOc1ccc(S(=O)(=O)N2CCCCC2)cc1NC(=O)CN1CCCC1c1cccs1 (stereo not drawn)	–	19.5% [at 2.33 µM]
O=C(Nc1ccc(Oc2ccccc2)cc1)C1CCN(S(=O)(=O)c2ccc(Cl)cc2)CC1	inactive	–
CCOC(=O)C1CCN(c2ncnc3c2c(-c2ccccc2)cn3-c2cccc(C)c2)CC1	inactive	–
CNc1ccc(NC(C)=O)cc1[N+](=O)[O-]	inactive	–

Structure (SMILES)	Potency	activity, negative = inhibition
FC(F)(F)c1nc2ccccc2nc1N/N=C/c1ccc(Cl)cc1	inactive	–
S=C(Nc1cccnc1)Nc1ccccn1	–	-8.13% [at 2.33 µM]
CS(=O)(=O)c1ccc2nc(NC(=O)c3ccc(N4CCCC4=O)cc3)sc2c1	–	7.63% [at 102 µM]
Cn1c(C(=O)NCCCN2CCN(c3cccc(Cl)c3)CC2)cc2c(=O)n(C)c3ccccc3c21	7.94 µM (active)	–
Cc1cccc(NC(=O)N2CCC(CN3CCc4ccccc4C3)CC2)c1C	inactive	–
CCOC(=O)c1[nH]c(C)c(CCC(=O)NCc2ccccc2C)c1C	inactive	–
COc1ccc(C(CCN(Cc2ccc(OC)c(OC)c2)C(=O)CCl)c2ccccc2)cc1 (stereo not drawn)	50.1 µM (active)	–
Cc1[nH]c2ccc(C(=O)N3CCN(C)CC3)cc2c1C	inactive	–
CCc1ccc(NC(=O)CCS(=O)(=O)c2cc3c(cc2Cl)NC(=O)CO3)cc1	inactive	–
COc1ccc(C2Sc3ccccc3NC3=C2C(=O)c2ccccc23)c(OC)c1OC (stereo not drawn)	11.2 µM (active)	–
COc1ccc(C(=O)/C=C/Nc2ccccn2)cc1	inactive	–
COc1ccccc1OCCNCC(O)COc1cccc2[nH]c3ccccc3c12 (stereo not drawn)	inactive	–
CCOC(=O)CSc1nnc(-c2ccco2)n1C	–	-7.88% [at 102 µM]
Cc1ccc2oc(C(=O)Nc3ccc(S(=O)(=O)N4CCCCCC4)cc3)cc(=O)c2c1	inactive	–
c1n[nH]c(NCc2ccc3c(c2)OCO3)n1	inactive	–
Cc1ccc(NC(=O)c2cn3c4c(ccc(Cl)c4c2=O)OC(C)C3)cc1C (stereo not drawn)	inactive	–
CCOC(=O)CCc1c(C)c2ccc(OCc3nn[nH]n3)c(C)c2oc1=O	50.1 µM (active)	–
CC(C)c1ccc(NC(=O)c2cc(S(=O)(=O)N3CCc4ccccc4C3)ccc2F)cc1	25.1 µM (active)	–
N#CCC(=O)NC(=O)NCC1CC1	39.8 µM (active)	–
O=S(=O)(c1ccccc1)c1nc(-c2ccccc2F)oc1NCc1cccnc1	–	-3.34% [at 102 µM]
CN(C)c1ccc(/C=N/NC(=O)c2ccc(Cn3cc(Br)cn3)o2)cc1	39.8 µM (active)	–

Structure (SMILES)	Potency	activity, negative = inhibition
COc1ccc(C2NC(=O)N(C)C3=C2C(=O)N(c2ccc(C(=O)O)cc2)C3)cc1 (stereo not drawn)	inactive	–
CCOC(=O)C1CCN(Cc2nnc(-c3cccc(Br)c3)o2)CC1	–	-1.61% [at 102 µM]
Cn1c(=O)cc(OCC(=O)N2CCN(c3ccccc3)CC2)c2ccccc21	inactive	–
COc1ccccc1C(=O)Nc1ccc(C)c(S(=O)(=O)N2CCCCC2)c1	inactive	–
O=C(N/N=C/c1ccc(OCc2ccccc2)cc1)c1ccc(O)cc1	inactive	–
O=c1ccnc(Nc2ccc(Cl)cc2)[nH]1	–	1.74% [at 102 µM]
CC(C)(C)c1ccc(OCC(=O)N2CCC(c3nc4ccccc4s3)CC2)cc1	inactive	–
CCc1nnc(SCC(=O)Nc2cc(OC)ccc2OC)nc1CC	inactive	–
CCOc1ccc(NC(=O)COc2ccc(C(=O)N3CCC(C(N)=O)CC3)cc2OC)cc1	–	4.45% [at 0.501 µM]
COc1ccc(Cc2nnc(SCC(=O)N(c3ccccc3)C(C)C)n(N)c2=O)cc1	inactive	–
CCN(CC)C(=O)CN(c1cccc([N+](=O)[O-])c1)S(=O)(=O)c1ccccc1	inactive	–
CN(C)C(=O)c1ccc(NC(=O)COC(=O)c2cc3c(s2)CCCCC3)cc1	3.55 µM (active)	–
CCOC(=O)C(Sc1ncc(C#N)c(N)n1)C(C)C (stereo not drawn)	39.8 µM (active)	–
CN(C)C(CNC(=O)c1ccc(OCc2cn3ccccc3n2)cc1)c1ccco1 (stereo not drawn)	inactive	–
CN1C(=O)C(CC(=O)Nc2ccccc2)S/C1=N/c1nccs1 (stereo not drawn)	–	19.4% [at 102 µM]
CCn1c2ccccc2c2cc(NC(=O)COc3ccc(C)cc3C)ccc21	inactive	–
Cn1cnc([N+](=O)[O-])c1Sc1ccccc1	inactive	–
Cc1ccc(S(=O)(=O)N(CC(=O)NCc2ccco2)c2ccccc2C)cc1	inactive	–
COc1ccc(C(=O)Oc2cc(/C=N/NS(=O)(=O)c3ccc(C)cc3)ccc2OC)cc1	inactive	–
CN=C1S/C(=C\c2c(OC)cc(OC)cc2OC)C(=O)N1C	inactive	–
O=C(CCC(=O)c1ccccc1)NCc1cccc(C(F)(F)F)c1	inactive	–
